This is an account of results in ChEMBL document CHEMBL2218924, “A broad activity screen in support of a chemogenomic map for kinase signalling research and drug discovery” (Biochem J, 2013).

Assay [1] has as its target Focal adhesion kinase 1 (Homo sapiens) (UniProt Q05397). The settings on record: at 10 µM.
The target of assay [2] is Fibroblast growth factor receptor 1 (Homo sapiens) (UniProt P11362). The settings on record: at 1 µM.
Assay [3] shares this target. The conditions noted are these: at 10 µM.
The target of assay [4] is Fibroblast growth factor receptor 2 (Homo sapiens) (UniProt P21802). The conditions noted are these: at 1 µM.
For assay [5] the target is unchanged. The settings on record: at 10 µM.
For assay [6], the target named is Fibroblast growth factor receptor 3 (Homo sapiens) (UniProt P22607). The conditions noted are these: at 1 µM.
Assay [7] has the same target. The conditions noted are these: at 10 µM.
The target in assay [8] is Fibroblast growth factor receptor 4 (Homo sapiens) (UniProt P22455). The conditions noted are these: at 1 µM.
The target is the same in assay [9]. The conditions noted are these: at 10 µM.
The target of assay [10] is Tyrosine-protein kinase Fer (Homo sapiens) (UniProt P16591). The conditions noted are these: at 1 µM.
The target is the same in assay [11]. The conditions noted are these: at 10 µM.
The target of assay [12] is Tyrosine-protein kinase Fes/Fps (Homo sapiens) (UniProt P07332). The conditions noted are these: at 1 µM.
In assay [13] the target is Tyrosine-protein kinase Fgr (Homo sapiens) (UniProt P09769). The conditions noted are these: at 1 µM.
For assay [14] the target is unchanged. The conditions noted are these: at 10 µM.
Assay [15] addresses Vascular endothelial growth factor receptor 1 (Homo sapiens) (UniProt P17948). The conditions noted are these: at 1 µM.
Assay [16] has the same target. The settings on record: at 10 µM.
Assay [17] addresses Receptor-type tyrosine-protein kinase FLT3 (Homo sapiens) (UniProt P36888). The settings on record: at 1 µM.
Assay [18] has the same target. The settings on record: at 10 µM.
Assay [19] deals with Vascular endothelial growth factor receptor 3 (Homo sapiens) (UniProt P35916). The settings on record: at 1 µM.
The target of assay [20] is Tyrosine-protein kinase Fes/Fps (Homo sapiens) (UniProt P07332). The conditions noted are these: at 10 µM.

Sequence of Fibroblast growth factor receptor 2 (Homo sapiens) (P21802 22-821 limits assumed): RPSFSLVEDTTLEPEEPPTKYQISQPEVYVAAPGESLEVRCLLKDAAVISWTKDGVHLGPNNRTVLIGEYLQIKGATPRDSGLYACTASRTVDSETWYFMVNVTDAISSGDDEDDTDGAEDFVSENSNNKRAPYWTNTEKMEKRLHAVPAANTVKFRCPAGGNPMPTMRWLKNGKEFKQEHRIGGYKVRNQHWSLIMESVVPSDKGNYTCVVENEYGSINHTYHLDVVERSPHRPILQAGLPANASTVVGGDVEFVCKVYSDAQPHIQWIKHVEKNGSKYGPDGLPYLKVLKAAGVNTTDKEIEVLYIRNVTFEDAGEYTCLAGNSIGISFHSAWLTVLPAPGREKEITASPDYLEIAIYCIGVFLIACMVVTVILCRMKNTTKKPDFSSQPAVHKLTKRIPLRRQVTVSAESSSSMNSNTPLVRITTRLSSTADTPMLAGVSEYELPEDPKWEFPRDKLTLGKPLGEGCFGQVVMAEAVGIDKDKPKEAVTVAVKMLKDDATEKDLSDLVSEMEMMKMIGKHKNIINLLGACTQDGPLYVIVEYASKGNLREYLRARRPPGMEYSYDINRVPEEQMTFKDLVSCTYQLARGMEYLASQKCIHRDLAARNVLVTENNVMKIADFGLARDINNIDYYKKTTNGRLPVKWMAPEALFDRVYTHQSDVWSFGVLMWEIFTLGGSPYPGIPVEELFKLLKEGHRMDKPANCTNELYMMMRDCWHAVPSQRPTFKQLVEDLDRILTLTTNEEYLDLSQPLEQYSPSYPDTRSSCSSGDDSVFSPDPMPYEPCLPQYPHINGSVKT
Sequence of Vascular endothelial growth factor receptor 3 (Homo sapiens) (P35916 whole entry): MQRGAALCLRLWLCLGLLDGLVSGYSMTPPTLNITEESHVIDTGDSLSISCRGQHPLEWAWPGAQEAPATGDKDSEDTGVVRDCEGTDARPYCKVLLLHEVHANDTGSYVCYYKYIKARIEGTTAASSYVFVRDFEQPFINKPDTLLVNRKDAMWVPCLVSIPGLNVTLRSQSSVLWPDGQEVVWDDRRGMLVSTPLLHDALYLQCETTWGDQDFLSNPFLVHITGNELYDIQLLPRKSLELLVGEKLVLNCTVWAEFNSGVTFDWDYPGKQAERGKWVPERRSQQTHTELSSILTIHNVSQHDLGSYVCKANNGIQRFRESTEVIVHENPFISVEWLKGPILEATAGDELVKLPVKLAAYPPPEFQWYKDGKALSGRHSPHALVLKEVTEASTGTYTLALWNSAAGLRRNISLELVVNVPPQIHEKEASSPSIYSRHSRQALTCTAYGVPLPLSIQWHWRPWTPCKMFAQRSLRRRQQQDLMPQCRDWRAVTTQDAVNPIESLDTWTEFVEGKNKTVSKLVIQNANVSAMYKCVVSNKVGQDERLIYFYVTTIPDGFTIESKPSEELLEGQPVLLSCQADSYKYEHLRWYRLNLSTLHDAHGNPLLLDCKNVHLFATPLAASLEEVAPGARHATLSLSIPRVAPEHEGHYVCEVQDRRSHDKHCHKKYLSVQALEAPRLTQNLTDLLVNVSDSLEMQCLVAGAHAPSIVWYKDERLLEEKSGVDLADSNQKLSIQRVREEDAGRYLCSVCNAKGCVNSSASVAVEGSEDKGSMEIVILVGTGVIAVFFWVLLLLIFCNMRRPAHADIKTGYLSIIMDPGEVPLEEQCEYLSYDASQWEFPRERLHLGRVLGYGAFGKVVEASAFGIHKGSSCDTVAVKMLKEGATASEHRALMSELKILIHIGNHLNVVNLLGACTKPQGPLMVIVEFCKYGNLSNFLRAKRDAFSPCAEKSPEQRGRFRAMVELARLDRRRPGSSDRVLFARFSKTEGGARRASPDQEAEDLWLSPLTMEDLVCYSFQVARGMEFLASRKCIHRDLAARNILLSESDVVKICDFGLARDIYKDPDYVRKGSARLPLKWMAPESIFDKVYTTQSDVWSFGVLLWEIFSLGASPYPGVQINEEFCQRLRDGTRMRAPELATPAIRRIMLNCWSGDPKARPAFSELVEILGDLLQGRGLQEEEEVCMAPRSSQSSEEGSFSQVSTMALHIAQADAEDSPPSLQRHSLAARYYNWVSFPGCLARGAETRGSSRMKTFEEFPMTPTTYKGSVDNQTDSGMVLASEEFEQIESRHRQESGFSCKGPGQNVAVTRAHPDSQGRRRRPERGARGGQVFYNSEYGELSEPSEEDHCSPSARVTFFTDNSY
Sequence of Vascular endothelial growth factor receptor 1 (Homo sapiens) (P17948 whole entry): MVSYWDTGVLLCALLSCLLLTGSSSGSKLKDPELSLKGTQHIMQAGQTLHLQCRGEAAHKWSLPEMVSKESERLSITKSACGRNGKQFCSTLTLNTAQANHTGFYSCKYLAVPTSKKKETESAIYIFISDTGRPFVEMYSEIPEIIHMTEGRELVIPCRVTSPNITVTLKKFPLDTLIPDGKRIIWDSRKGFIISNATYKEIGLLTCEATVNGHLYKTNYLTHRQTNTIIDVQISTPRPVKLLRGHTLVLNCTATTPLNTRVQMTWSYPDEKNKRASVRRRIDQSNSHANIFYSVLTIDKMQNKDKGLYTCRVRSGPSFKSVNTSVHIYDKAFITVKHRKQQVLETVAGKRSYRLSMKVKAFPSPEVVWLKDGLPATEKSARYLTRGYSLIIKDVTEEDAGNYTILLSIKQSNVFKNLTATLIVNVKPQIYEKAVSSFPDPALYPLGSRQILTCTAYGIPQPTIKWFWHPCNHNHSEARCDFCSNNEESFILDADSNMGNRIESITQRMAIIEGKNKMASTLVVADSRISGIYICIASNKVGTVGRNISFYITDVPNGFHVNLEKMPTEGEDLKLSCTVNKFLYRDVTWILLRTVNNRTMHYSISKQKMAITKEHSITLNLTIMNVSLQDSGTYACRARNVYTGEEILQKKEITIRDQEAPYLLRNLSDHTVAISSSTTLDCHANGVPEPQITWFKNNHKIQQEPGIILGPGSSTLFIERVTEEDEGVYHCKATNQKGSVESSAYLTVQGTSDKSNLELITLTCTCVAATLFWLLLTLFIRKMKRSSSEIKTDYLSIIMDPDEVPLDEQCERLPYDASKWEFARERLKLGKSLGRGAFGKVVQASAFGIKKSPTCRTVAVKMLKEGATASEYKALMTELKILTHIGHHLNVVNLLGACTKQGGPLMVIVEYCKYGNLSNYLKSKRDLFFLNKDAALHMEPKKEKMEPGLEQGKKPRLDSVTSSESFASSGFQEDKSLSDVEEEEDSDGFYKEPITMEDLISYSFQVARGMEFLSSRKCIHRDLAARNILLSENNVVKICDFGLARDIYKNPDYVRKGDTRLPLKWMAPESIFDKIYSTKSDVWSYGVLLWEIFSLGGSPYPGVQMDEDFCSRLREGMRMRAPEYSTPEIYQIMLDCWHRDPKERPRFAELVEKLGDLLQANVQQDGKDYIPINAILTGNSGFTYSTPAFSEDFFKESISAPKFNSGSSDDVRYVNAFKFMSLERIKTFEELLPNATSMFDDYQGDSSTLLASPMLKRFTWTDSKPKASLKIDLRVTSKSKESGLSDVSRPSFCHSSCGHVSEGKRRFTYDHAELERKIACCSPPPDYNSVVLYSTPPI
Sequence of Tyrosine-protein kinase Fes/Fps (Homo sapiens) (P07332 whole entry): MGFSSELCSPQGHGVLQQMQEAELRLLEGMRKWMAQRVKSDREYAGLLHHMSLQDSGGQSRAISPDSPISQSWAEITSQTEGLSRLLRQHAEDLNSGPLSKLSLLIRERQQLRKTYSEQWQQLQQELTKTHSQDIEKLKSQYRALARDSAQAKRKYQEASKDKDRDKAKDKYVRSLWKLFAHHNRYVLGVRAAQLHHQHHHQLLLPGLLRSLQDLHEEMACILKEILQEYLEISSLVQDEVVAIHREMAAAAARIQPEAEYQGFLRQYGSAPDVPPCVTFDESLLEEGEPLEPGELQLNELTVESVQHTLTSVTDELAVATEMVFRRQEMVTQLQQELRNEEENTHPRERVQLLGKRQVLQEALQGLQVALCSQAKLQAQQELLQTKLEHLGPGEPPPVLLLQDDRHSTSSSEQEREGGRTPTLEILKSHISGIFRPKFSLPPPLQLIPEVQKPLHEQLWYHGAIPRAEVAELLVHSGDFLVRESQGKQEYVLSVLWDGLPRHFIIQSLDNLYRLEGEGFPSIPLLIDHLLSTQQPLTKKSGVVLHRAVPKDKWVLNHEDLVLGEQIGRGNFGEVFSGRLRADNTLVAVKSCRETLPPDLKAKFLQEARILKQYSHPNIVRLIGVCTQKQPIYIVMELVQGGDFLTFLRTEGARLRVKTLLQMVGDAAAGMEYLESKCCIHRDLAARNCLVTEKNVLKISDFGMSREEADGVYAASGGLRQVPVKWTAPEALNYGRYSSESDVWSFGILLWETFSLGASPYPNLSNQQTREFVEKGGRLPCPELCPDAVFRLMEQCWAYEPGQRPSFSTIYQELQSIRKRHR
Sequence of Fibroblast growth factor receptor 3 (Homo sapiens) (P22607 23-806 limits assumed): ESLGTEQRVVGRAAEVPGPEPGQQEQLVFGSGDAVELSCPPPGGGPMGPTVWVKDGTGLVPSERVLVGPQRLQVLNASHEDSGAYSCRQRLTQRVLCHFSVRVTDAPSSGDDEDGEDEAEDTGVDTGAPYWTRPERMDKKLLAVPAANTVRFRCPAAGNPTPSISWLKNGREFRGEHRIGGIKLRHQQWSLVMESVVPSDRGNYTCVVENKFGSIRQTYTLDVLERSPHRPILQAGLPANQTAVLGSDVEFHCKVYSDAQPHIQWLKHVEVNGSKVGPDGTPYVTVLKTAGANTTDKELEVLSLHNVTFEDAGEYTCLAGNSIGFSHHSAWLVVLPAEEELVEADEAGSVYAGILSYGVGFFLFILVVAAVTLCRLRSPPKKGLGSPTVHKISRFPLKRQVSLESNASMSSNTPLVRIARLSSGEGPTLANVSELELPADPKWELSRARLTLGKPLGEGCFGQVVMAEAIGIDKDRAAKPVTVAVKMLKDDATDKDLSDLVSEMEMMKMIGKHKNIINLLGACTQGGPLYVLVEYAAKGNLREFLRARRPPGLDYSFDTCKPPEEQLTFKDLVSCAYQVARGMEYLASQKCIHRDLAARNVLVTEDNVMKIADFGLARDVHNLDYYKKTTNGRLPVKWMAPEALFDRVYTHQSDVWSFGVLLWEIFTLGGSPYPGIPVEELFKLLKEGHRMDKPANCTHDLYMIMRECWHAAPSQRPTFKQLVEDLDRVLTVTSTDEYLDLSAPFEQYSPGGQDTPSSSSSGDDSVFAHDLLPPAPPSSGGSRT

As usually defined, the residual activity is the signal under treatment as a percentage of the control signal. Turning to `CO[C@H]1[C@@H](OC)C[C@H](C)[C@@H](OC)C2=CC(=O)C=C(NC(=O)/C(C)=C/C=C/[C@H](OC)[C@@H](OC(N)=O)/C(C)=C/[C@@H]1C)C2=O`, the residual activity in assay [1] is 91%; in assay [2], 82%; in [3], 93%; in assay [4] it was 104%; in [5], 105%; in assay [6], 112%. In addition, the residual activity came to 102% in assay [7]; 109% in assay [8]; 94% in [9]; 110% in assay [10]; 99% in assay [11]; 111% in assay [12]. Besides, the residual activity in [13] came out at 99%; in assay [14], 100%; in assay [15], 86%; in [16] it was 95%; in assay [17], 85%; in assay [18] it was 76%. The residual activity in [19] was determined as 92%.

Consider `COc1ccc(C(=O)Nc2sc3c(c2C(N)=O)CCCC3)cc1OC`, for which the residual activity in [1] was determined as 78%; in [2], 87%; in [3] it was 118%; in [4], 86%; in assay [5] it was 99%; in [6], 104%. Also, the residual activity in assay [7] was determined as 109%; in assay [8], 107%; in [9], 99%; in [10], 108%; in assay [11], 91%; in [12], 123%. For the same compound, the residual activity in [13] was 110%; in assay [14], 93%; in [15] it was 72%; in assay [16] it was 81%; in assay [17], 32%; in [18] it was 35%. Besides, the residual activity in assay [19] was determined as 10%.

Regarding `CC(C)n1cnc2/c(=N/c3cccc(Cl)c3)nc(NCCO)[nH]c21`, the residual activity in assay [1] was 11%; in assay [2], 87%; in [3], 19%; in assay [4], 101%; in [5], 37%; in assay [6] it was 106%. For the same compound, the residual activity was 59% in [7]; 114% in [8]; 110% in [9]; 47% in assay [11]; 58% in assay [12]; 12% in assay [20]. Further, the residual activity turned out to be 48% in assay [13]; 12% in [14]; 68% in [15]; 30% in [16]; 20% in assay [17]; 1% in assay [18]. Also, the residual activity in [19] was 42%.

With `N#CCCc1ccc2c(c1)-c1[nH]c3ccc([N+](=O)[O-])cc3c1CC(=O)N2`, the residual activity in assay [1] worked out at 22%; in [2], 47%; in [3], 17%; in assay [5], 48%; in assay [12], 16%; in assay [20] it was 5%. The residual activity was 15% in assay [13]; 6% in assay [14]; 24% in assay [15]; 11% in [16]; 19% in assay [17]; 8% in assay [18]. Also, the residual activity in [19] came to 10%.

As to `CCN(CC)C(=O)c1ccc(Nc2nc(OCC3CCCCC3)c3nc[nH]c3n2)cc1`, the residual activity in [1] is 12%; in assay [2], 40%; in assay [3], 2%; in assay [4] it was 56%; in [5], 9%; in [6] it was 49%. Besides, the residual activity in [7] turned out to be 4%; in assay [10], 53%; in [11], 6%; in [12], 61%; in assay [20] it was 9%; in [13], 55%. Further, the residual activity was 7% in assay [14]; 33% in [15]; 2% in assay [16]; 5% in assay [17]; 1% in [18]; 0% in [19].

`CC(=O)c1ccc(N2CCOCC2)cc1O`: the residual activity in [1] is 94%; in assay [2] it was 97%; in [6], 98%; in [7], 128%; in assay [12] it was 133%; in assay [20] it was 94%. The residual activity was 110% in assay [13]; 102% in assay [14]; 106% in assay [15]; 97% in assay [16]; 102% in assay [17]; 86% in assay [18]. In assay [19], the residual activity was found to be 93%.

On to `COc1cc2ncnc(Nc3ccc(Oc4ccccc4)cc3)c2cc1OC`, for which the residual activity worked out at 71% in assay [1]; 48% in [3]; 65% in assay [4]; 33% in assay [5]; 78% in assay [6]; 54% in assay [7]. Besides, the residual activity in assay [8] came to 121%; in [9], 109%; in assay [10], 110%; in [11], 76%; in assay [12], 102%; in assay [20], 90%. The residual activity in assay [13] is 7%; in assay [14] it was 2%; in assay [15], 18%; in assay [16] it was 4%; in assay [17], 39%; in [18], 11%. The residual activity in [19] worked out at 7%.

In the case of `N#CC(C#N)=C(N)/C(C#N)=C/c1ccc(O)cc1`, the residual activity in assay [1] turned out to be 97%; in [2] it was 100%; in assay [3] it was 75%; in [6], 99%; in assay [8] it was 135%; in assay [20] it was 91%. Further, the residual activity worked out at 96% in assay [14]; 96% in assay [15]; 90% in assay [16]; 100% in assay [17]; 86% in assay [18]; 94% in [19].

For `Nc1ccc2ncnc(NCCc3ccc(Oc4ccccc4)cc3)c2c1`, the residual activity in assay [1] was 94%; in assay [2], 92%; in assay [3] it was 28%; in assay [4], 77%; in assay [5], 48%; in assay [6], 54%. The residual activity in assay [7] stood at 33%; in [8], 107%; in [9], 80%; in assay [10], 93%; in [11], 84%; in [12], 91%. Moreover, the residual activity came to 87% in [20]; 84% in assay [13]; 54% in assay [15]; 26% in assay [16]; 33% in [17]; 9% in assay [18]. Besides, the residual activity in [19] came out at 15%.

Turning to `CO[C@@H]1[C@H](N(C)C(=O)c2ccccc2)C[C@H]2O[C@]1(C)n1c3ccccc3c3c4c(c5c6ccccc6n2c5c31)C(=O)NC4`, the residual activity in assay [1] was 37%; in assay [2], 5%; in assay [3], -4%; in assay [4], 21%; in assay [5], 7%; in [6], 34%. For the same compound, the residual activity in assay [7] worked out at 19%; in assay [8] it was 71%; in [9], 41%; in [10], 26%; in assay [11] it was 14%; in assay [12], 15%. For the same compound, the residual activity in assay [20] is 9%; in assay [13], 7%; in assay [14], 4%; in [15], 4%; in [16], 1%; in assay [19], 1%.

Take `Cn1nc2c3c(cccc31)C(=O)c1ccccc1-2`: the residual activity amounted to 65% in [1]; 110% in assay [2]; 66% in [3]; 103% in assay [4]; 76% in assay [5]; 112% in assay [6]. Further, the residual activity in assay [7] was determined as 77%; in [8], 90%; in [9], 88%; in [10], 87%; in assay [11] it was 76%; in assay [12] it was 98%. Moreover, the residual activity in assay [20] worked out at 94%; in assay [13], 98%; in assay [14], 89%; in [15], 75%; in assay [16], 52%; in assay [17] it was 50%. Besides, the residual activity in [18] stood at 20%; in assay [19] it was 57%.

Take `Nc1cccc(-c2cc3c(Oc4cccc(O)c4)ncnc3[nH]2)c1`: the residual activity is 42% in assay [1]; 2% in [2]; 0% in [3]; 21% in assay [4]; 2% in [5]; 53% in [6]. For the same compound, the residual activity in assay [7] was 9%; in [8] it was 72%; in assay [9], 22%; in [10] it was 58%; in [11] it was 10%; in assay [12], 13%. Further, the residual activity was found to be 1% in [20]; 0% in [13]; 2% in [14]; 0% in assay [15]; 0% in assay [16]; 22% in [17]. The residual activity in [18] is 1%; in [19], -1%.

In the case of `O=C1NC(=O)/C(=C/c2ccc3c(c2)OC(F)(F)O3)S1`, the residual activity in assay [1] stood at 95%; in [2], 116%; in assay [3], 99%; in assay [4] it was 92%; in assay [5], 101%; in assay [6], 111%. Moreover, the residual activity in [7] amounted to 112%; in assay [8] it was 116%; in assay [9], 94%; in assay [10] it was 107%; in assay [11] it was 86%; in [12], 128%. The residual activity in [20] turned out to be 90%; in [13] it was 105%; in assay [14], 101%; in assay [15] it was 92%; in [16], 85%; in assay [17], 89%. Besides, the residual activity in [18] was 83%; in assay [19], 98%.

For the compound `c1ccc2c(-c3ccncc3)c[nH]c2c1`, the residual activity in assay [1] is 65%; in assay [3], 90%; in assay [4], 111%; in assay [5], 87%; in assay [8], 112%; in [9], 94%. For the same compound, the residual activity in assay [10] turned out to be 109%; in assay [11], 97%; in assay [12], 111%; in [20], 72%; in [14], 91%; in assay [15], 85%. Moreover, the residual activity in assay [16] turned out to be 63%; in assay [17], 107%; in assay [18], 78%; in assay [19] it was 91%.

In the case of `CC(=O)O/N=C1\C(=C2\C(=O)Nc3cc(Br)ccc32)Nc2ccccc21`, the residual activity in assay [1] came to 59%; in assay [2], 17%; in assay [3], 0%; in assay [4], 73%; in [5] it was 18%; in assay [6], 84%. Also, the residual activity in assay [7] came out at 22%; in [9], 69%; in assay [10], 94%; in assay [11] it was 92%; in assay [12], 107%; in assay [20] it was 97%. Besides, the residual activity is 10% in assay [13]; -1% in assay [14]; 24% in assay [15]; 1% in assay [16]; 3% in [17]; 0% in [18]. Further, the residual activity in assay [19] is 2%.
